The values below come from PubChem BioAssay (Tox21).

Records with an inconclusive call do not appear. Activity calls are given as the source filed them. Unless noted, calls follow the shape of the full dose curve.

Test [1] addresses Gonadotropin-releasing hormone receptor (Homo sapiens) (UniProt P30968). As to the kind of experiment: Human gonadotropin-releasing hormone receptor (GnRHR) small molecule agonists, calcium flux assay in GnRHR-HEK293 cells (AID 1920063). Also: nearly all actives have a fitted effect of over 35% in size. In a few lines: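 HEK293 cells stably expressing human GnRHR were plated 18 h at 37 °C, loaded with calcium dye 1 h at 37 °C, then given compound in agonist mode; fluorescence (Ex/Em 480/540) read kinetically for 3 min at 1 s intervals.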

The target in test [2] is KiSS-1 receptor (Homo sapiens) (UniProt Q969F8). As to the kind of experiment: Human kisspeptin (KISS1R) small molecule agonists, calcium flux assay in KISS1R-HEK293 cells (AID 1920064; active = well fitted activation curve with a large enough effect in the repeat runs). In a few lines:
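HEK293 cells stably expressing human KISS1R were plated 18 h at 37 °C, loaded with calcium dye for 1 h at 37 °C, then given compound by pin tool. Fluorescence (Ex/Em 480/540) was read kinetically for 3 min.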
Background: A change in cytosolic calcium serves as a functional read-out for many receptors and channels.

Test [3] can be described thus: G protein-coupled receptor (GPCR) small molecule agonists, calcium flux assay: HEK293 wild type cell line counter screen (AID 1920065). In a few lines:
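Cells were plated and cultured 18 h at 37 C/5% CO2, then loaded with calcium dye for 1 h at 37 C. Compounds in DMSO were pin-transferred in agonist mode, and fluorescence (Ex/Em 480/540) was read kinetically for 3 min at 1 s intervals.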

Test [4] can be described thus: p53 small molecule agonists, cell-based qHTS assay with human liver microsomes: qHTS cell viability counter screen (AID 1963579). Also: nearly all actives have a fitted effect of over 45% in size. In a few lines:
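Luminescent CellTiter-Glo read-out, 30 min at room temperature, gauged cytotoxicity in p53RE-bla cells exposed 16 h at 37 C to DMSO-dissolved compounds with metabolic activation by human liver microsomes and NADPH, each 0.5 mg/mL final.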

A short description of test [5]: p53 small molecule agonists, cell-based qHTS assay with rat liver microsomes: qHTS cell viability counter screen (AID 1963580). Also: nearly all actives have a fitted effect of over 45% in size. In a few lines:
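Intracellular ATP, by CellTiter-Glo luminescence, defines viability. HCT-116 p53RE-bla cells, 4,000 per well, were compound-treated in the presence of rat liver microsomes and NADPH for 16 h at 37 C.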

The nature of test [6]: p53 small molecule agonists, cell-based qHTS assay: qHTS cell viability counter screen (AID 1963581). Also: nearly all actives have a fitted effect of over 45% in size. In a few lines:
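p53RE-bla HCT-116 cells were exposed to compounds for 16 h at 37 C; after the beta-lactamase FRET read in the same wells, CellTiter-Glo was added and luminescence (intracellular ATP) read after 30 min at room temperature.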
In general terms: In qHTS, concentration-response curves come from the screen itself.

The target of test [7] is 5-hydroxytryptamine receptor 2A (Homo sapiens) (UniProt P28223). Put plainly: 5-hydroxytryptamine receptor 2A (HTR2A) small molecule antagonists, cell-based qHTS assay (AID 1963586). Also: nearly all actives have a fitted effect of over 45% in size. In a few lines:
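Antagonist-mode intracellular calcium assay: DOI (4 nM) added after 5 min compound pre-incubation at room temperature to dye-loaded HTR2A-CHO cells. Fluorescence followed for 3 min, sampled every second.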

For test [8] the target is unchanged. As to the kind of experiment: 5-hydroxytryptamine receptor 2A (HTR2A) small molecule agonists, cell-based qHTS assay (AID 1963587). Also: nearly all actives have a fitted effect of over 30% in size. In a few lines: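 Kinetic calcium-flux fluorescence (2 min, 1 sec intervals) after compound addition in agonist mode. HTR2A-CHO cells were cultured 18 h, then dye-loaded 1 h at 37 C.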
Test [9] deals with Muscarinic acetylcholine receptor M1 (Homo sapiens) (UniProt P11229). As to the kind of experiment: Cholinergic receptor muscarinic 1 (CHRM1) small molecule antagonists, cell-based qHTS assay (AID 1963588). Also: nearly all actives have a fitted effect of over 40% in size. Also: potency is read from the fitted curve at half-maximal effect. In a few lines: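 CHRM1-CHO calcium-flux assay, antagonist mode. Cells were seeded 18 h, dye-loaded 1 h at 37 C and given compound for 5 min at RT, then acetylcholine was added at 50nM. FDSS fluorescence was read 3 min; 15 concentrations, three runs.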

For test [10] the target is unchanged. Put plainly: Cholinergic receptor muscarinic 1 (CHRM1) small molecule agonists, cell-based qHTS assay (AID 1963589). Also: nearly all actives have a fitted effect of over 35% in size. In a few lines: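 CHO cells stably expressing human CHRM1, seeded 18 h at 37 C/5% CO2, dye-loaded 1 h at 37 C, then given compound in agonist mode; intracellular calcium fluorescence read kinetically at 1 s intervals. Fifteen concentrations, three independent runs.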

The nature of test [11]: cAMP Responsive Elements (CRE) small molecule agonists, cell-based qHTS assay (AID 1963590). In a few lines:
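CRE-bla HEK 293T cells in DMEM with 10% dialyzed FBS, NEAA, pyruvate and 25 mM HEPES were plated 18 h at 37 C/5% CO2, then exposed to compounds in DMSO for 3 h before LiveBLAzer B/G FRET substrate addition.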

Test [12] in a line: cAMP Responsive Elements (CRE) small molecule antagonists, cell-based qHTS assay (AID 1963591; active = well fitted inhibition curve with a large enough effect in the signal ratio in the repeat runs, not every such curve was filed as active; the % refers to the signal ratio). In a few lines:
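CRE-bla HEK293T cells were plated 18 h at 37 °C/5% CO2, pinned with compound in DMSO, then stimulated with NKH477 at 0.25 uM final for 3 h. LiveBLAzer B/G FRET substrate was added and plates incubated 2 h at room temperature.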

Test [13] concerns the target Beta-2 adrenergic receptor (Homo sapiens) (UniProt P07550). Put plainly: Adrenergic beta2 receptor (ADRB2) small molecule antagonists, cell-based qHTS assay (AID 1963592). Also: series mostly up to about 92 µM; nearly all actives have a fitted effect of over 50% in size. In a few lines: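 Cells (CHO, stable ADRB2 overexpression) incubated 18-20hr at 37C; compounds added from DMSO; agonist mix (1nM isoproterenol, 100uM IBMX, 25uM Ro-20-1724) added; 0.5hr RT; d2-cAMP and anti-cAMP-cryptate added; 1hr RT; 665/615 nm read.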

The target is the same in test [14]. Put plainly: Adrenergic beta2 receptor (ADRB2) small molecule agonists, cell-based qHTS assay (AID 1963593).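 Also: CHO cells stably overexpressing human ADRB2.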 In a few lines:
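CHO cells stably over-expressing ADRB2 were plated overnight at 37C, then dosed with compounds plus a stimulation mix containing 100uM IBMX and 25uM Ro-20-1724 for 0.5hr at room temperature. cAMP was measured by HTRF competition, 1hr.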

Test [15] has as its target D(2) dopamine receptor (Homo sapiens) (UniProt P14416). Put plainly: Dopamine D2 receptor (DRD2) small molecule agonists, cell-based qHTS assay (AID 1963594). Also: nearly all actives have a fitted effect of over 35% in size. In a few lines:
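cAMP accumulation in DRD2-HEK293 cells measured by HTRF after 1 h detection; compounds added 10 min before NKH477 (200nM […]) forskolin-analogue stimulation, 30 min at room temperature, with Ro20-1724 present at 0.1 mM final.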

The target is the same in test [16]. As to the kind of experiment: Dopamine D2 receptor (DRD2) small molecule antagonists, cell-based qHTS assay (AID 1963595; active = well fitted inhibition curve with a large enough effect in the signal ratio in the repeat runs, with a control signal flat; the % refers to the signal ratio). In a few lines:
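DRD2-HEK293; 0.1 mM Ro20-1724; cpd 10 min RT; NKH477 200 nM + quinpirole 12 nM, 30 min RT; HTRF cAMP (cAMP-d2/anti-cAMP cryptate), 665/620 nm ratio after 1 h.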

Test [17] in a line: Nuclear factor erythroid 2-related factor 2/antioxidant responsive element (Nrf2/ARE) small molecule agonists: luciferase reporter gene qHTS assay in human keratinocytes (AID 1919969). Also: nearly all actives have a fitted effect of over 35% in size. A general note: In a reporter assay the amount or activity of a reporter protein is the signal.
Test [18] can be described thus: p53 small molecule agonists, cell-based qHTS assay with human liver microsomes (AID 1963577).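 Also: p53 response element beta-lactamase reporter cells with liver microsomes plus NADPH.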 In a few lines: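 p53RE-bla cells; 5 h settle, 37 C/5% CO2; cpd + HLM 0.5 mg/mL + NADPH 0.5 mg/mL (final); 16 h 37 C; LiveBLAzer 2 h RT dark; fluorescence readout.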
Test [19] can be described thus: p53 small molecule agonists, cell-based qHTS assay with rat liver microsomes (AID 1963578). In a few lines: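 Rat liver microsome activation: microsomes 0.5 mg/mL, NADPH 0.5 mg/mL final; p53RE-bla cells, 16 h 37 C; LiveBLAzer readout, 2 h RT dark.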
The nature of test [20]: p53 small molecule agonists, cell-based qHTS assay (AID 1963582; active = well fitted activation curve with a large enough effect in the signal ratio in the repeat runs, not every such curve was filed as active; the % refers to the signal ratio). In a few lines:
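p53RE-bla beta-lactamase reporter cells rested 5 h at 37 C/5% CO2, then received compounds in DMSO by pin transfer and were incubated 16 h at 37 C. LiveBLAzer B/G FRET substrate was loaded for 2 h at room temperature before fluorescence reading.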

Sequence of Beta-2 adrenergic receptor (Homo sapiens) (P07550 whole entry, looked up): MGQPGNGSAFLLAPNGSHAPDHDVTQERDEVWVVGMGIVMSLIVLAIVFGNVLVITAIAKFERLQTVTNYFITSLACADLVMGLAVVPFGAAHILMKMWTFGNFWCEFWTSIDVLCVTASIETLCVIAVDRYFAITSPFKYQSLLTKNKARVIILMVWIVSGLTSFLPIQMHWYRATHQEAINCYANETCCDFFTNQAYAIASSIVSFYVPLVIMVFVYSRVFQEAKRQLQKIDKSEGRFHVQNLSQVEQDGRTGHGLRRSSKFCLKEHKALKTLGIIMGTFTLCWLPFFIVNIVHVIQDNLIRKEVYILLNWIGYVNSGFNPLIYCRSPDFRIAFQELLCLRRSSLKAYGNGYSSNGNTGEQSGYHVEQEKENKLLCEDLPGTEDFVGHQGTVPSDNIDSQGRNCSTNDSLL
Sequence of Gonadotropin-releasing hormone receptor (Homo sapiens) (P30968 whole entry, looked up): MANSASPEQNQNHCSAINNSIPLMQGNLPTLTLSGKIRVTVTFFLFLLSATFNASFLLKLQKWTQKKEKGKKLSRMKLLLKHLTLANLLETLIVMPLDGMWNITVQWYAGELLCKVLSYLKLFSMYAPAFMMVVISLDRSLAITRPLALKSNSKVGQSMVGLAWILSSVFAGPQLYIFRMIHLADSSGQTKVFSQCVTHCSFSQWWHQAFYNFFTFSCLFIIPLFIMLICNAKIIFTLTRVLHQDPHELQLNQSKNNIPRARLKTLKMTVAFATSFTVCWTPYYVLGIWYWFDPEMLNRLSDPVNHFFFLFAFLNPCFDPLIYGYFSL
Sequence of Muscarinic acetylcholine receptor M1 (Homo sapiens) (P11229 whole entry, looked up): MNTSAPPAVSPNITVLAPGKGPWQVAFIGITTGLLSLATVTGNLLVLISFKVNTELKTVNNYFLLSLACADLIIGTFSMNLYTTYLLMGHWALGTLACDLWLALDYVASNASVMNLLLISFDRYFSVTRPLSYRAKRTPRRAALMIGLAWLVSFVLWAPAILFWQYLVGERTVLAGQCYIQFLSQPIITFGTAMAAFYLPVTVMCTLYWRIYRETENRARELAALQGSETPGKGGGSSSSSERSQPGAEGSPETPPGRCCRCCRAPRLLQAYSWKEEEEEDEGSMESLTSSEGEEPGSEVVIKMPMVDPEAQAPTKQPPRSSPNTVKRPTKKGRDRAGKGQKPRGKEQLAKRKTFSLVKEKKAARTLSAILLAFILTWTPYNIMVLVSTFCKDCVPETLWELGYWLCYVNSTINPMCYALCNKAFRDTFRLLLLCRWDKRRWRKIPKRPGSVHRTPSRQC
Sequence of D(2) dopamine receptor (Homo sapiens) (P14416 whole entry, looked up): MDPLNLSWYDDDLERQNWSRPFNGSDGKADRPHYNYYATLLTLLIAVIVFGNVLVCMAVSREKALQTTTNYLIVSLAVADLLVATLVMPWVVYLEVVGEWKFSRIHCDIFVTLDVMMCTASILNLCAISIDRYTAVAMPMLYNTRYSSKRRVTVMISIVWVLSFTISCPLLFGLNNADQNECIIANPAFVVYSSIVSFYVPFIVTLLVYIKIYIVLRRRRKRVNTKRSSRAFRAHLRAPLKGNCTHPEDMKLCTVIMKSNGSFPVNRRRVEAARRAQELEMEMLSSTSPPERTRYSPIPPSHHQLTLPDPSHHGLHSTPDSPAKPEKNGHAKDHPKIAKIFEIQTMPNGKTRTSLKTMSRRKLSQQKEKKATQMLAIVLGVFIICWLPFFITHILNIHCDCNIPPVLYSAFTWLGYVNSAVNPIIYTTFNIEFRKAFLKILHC
Sequence of 5-hydroxytryptamine receptor 2A (Homo sapiens) (P28223 whole entry, looked up): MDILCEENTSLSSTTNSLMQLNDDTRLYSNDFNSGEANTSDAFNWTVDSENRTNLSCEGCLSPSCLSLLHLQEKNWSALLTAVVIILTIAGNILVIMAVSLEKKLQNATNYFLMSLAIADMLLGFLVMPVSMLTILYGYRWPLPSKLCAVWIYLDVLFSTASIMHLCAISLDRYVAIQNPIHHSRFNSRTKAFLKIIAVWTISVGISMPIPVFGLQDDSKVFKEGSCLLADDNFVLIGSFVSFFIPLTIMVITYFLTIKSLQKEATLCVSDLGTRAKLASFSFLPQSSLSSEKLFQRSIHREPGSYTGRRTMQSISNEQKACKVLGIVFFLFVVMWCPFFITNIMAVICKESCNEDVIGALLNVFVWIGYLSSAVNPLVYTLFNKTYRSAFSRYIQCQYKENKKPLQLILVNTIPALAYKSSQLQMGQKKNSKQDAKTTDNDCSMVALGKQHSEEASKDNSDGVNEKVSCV
Sequence of KiSS-1 receptor (Homo sapiens) (Q969F8 whole entry, looked up): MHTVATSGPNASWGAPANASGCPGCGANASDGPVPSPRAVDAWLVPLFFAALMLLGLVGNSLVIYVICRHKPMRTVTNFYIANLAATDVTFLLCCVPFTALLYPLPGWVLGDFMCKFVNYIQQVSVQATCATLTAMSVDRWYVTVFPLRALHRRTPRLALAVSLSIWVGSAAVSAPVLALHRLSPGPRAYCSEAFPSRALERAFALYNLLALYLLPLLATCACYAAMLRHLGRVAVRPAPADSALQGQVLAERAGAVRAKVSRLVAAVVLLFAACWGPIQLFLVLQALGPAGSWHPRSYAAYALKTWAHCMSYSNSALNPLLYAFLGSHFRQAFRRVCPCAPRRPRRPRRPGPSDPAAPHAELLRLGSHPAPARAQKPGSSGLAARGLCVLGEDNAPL

Consider `CCCC[n+]1ccccc1C`, for which the Potency result in test [1], in test [2], in [3], in [4], in test [5] and in test [6] was “inactive” throughout. Also, the Potency result in [7], in [8], in [9], in test [10], in [11] and in test [12] was “inactive” each time. Besides, the Potency entry in [13], in test [14], in test [15] and in [16] was “inactive” throughout.

As for `CCCCOC(=O)c1ccccc1C(=O)O`, the Potency entry in test [17], in test [1], in test [2], in test [3], in [18] and in [19] was “inactive” each time. Also, the Potency entry in test [4], in [5], in test [6], in [20], in test [7] and in test [8] was “inactive” in each case. The Potency entry in test [9], in test [10], in [11], in [12], in test [13] and in test [15] was “inactive” in each case. In addition, the Potency entry in test [16] is “inactive”.

With `CC(C)CCCCCOC(=O)c1ccccc1C(=O)OCCCCCC(C)C`, the Potency entry in test [2], in test [3], in test [18], in test [19], in test [4] and in test [5] was “inactive” each time. Further, the Potency entry in [6], in test [20], in test [7], in test [8], in test [10] and in test [11] was “inactive” each time. The Potency entry in test [12], in [13], in test [14], in [15] and in test [16] was “inactive” throughout. Besides, in test [9], the Potency is 2620 nM (active).

`O=P1(NCCCl)OCCCN1CCCl` (configuration not stated): the Potency result in test [2], in test [3], in test [4], in test [5], in test [6] and in test [11] was “inactive” each time. The Potency entry in test [12], in test [13], in [14] and in [16] was “inactive” throughout.

Turning to `CCn1cc[n+](C)c1C`, the Potency entry in test [2], in test [3], in test [4], in [5], in test [6] and in [7] was “inactive” each time. Also, the Potency result in test [8], in test [9], in test [10], in test [11], in test [12] and in test [13] was “inactive” throughout. Further, the Potency result in [14], in test [15] and in test [16] was “inactive” in each case.

For the compound `CCN(CC)C1CCCCC1`, the Potency entry in test [1], in test [3], in test [18], in [4], in test [6] and in [7] was “inactive” in each case. The Potency entry in test [8], in test [9], in test [10], in [11], in test [12] and in test [14] was “inactive” in each case. Moreover, the Potency entry in test [15] and in [16] was “inactive” throughout.

For `CC(C)(C)C(=O)C(Cl)Cl`, the Potency entry in test [1], in test [3], in test [18], in test [19], in test [4] and in test [5] was “inactive” in each case. Besides, the Potency entry in test [6], in [20], in [7], in test [8], in [9] and in [10] was “inactive” in each case. Also, the Potency entry in test [11], in [13], in [15] and in [16] was “inactive” throughout.

`O=C(CCl)c1ccc(Cl)cc1Cl`: the Potency entry in test [1], in test [2], in test [3], in test [4], in [5] and in test [6] was “inactive” each time. Further, the Potency result in [7], in test [8], in [9], in [10], in test [12] and in test [15] was “inactive” each time. Also, in [16], the Potency entry is “inactive”.

Regarding `COP(=S)(OC)Oc1cc(Cl)c(Cl)cc1Cl`, the Potency entry in [1], in [2], in test [3], in test [4], in test [5] and in test [6] was “inactive” each time. Moreover, the Potency result in test [20], in test [7], in test [8], in test [9], in [10] and in test [11] was “inactive” in each case. The Potency entry in test [12], in [13], in test [15] and in test [16] was “inactive” in each case.
